Data reported in PubChem BioAssay AID2625 (National Center for Advancing Translational Sciences (NCATS), 2010).
Inconclusive results are not listed. Calls of active or inactive are those of the source. Calls come from the whole dose curve; as a rule, active = well fitted curve in the direction sought with a large enough effect; inconclusive = small, poorly fitted or top-dose-only effect, or effect the other way, or another doubt; inactive = no such curve, though single readings can be large or run the other way.

Target: Pyruvate kinase PKLR (Homo sapiens) (UniProt P30613)
Sequence (P30613 whole entry, looked up): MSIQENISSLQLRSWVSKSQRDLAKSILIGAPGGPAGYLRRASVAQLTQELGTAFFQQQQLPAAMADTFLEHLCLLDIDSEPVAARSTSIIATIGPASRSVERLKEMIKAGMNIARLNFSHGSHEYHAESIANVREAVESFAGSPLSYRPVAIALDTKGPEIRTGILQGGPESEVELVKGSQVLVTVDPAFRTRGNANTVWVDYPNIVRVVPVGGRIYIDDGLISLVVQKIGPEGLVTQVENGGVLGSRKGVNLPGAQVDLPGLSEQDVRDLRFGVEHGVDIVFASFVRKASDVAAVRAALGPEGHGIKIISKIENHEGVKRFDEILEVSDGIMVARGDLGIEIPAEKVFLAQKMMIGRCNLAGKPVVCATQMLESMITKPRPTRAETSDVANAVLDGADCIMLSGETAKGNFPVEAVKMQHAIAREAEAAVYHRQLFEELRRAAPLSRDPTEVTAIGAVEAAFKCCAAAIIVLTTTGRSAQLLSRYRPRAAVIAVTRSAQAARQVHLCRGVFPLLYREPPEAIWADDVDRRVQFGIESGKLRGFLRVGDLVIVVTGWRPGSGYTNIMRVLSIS
Assay: Secondary LDH Assay for Activators of Human Liver Pyruvate Kinase: for Probe SAR
Conditions: purified hPK-L, LDH-coupled NADH fluorescence kinetic; series mostly up to 58.2 µM
Source text: NIH Chemical Genomics Center [NCGC]
Matthew G. Vander Heiden, M.D., Ph.D. [Harvard Medical School, 77 Avenue Louis Pasteur, Boston, MA 02115]
Human pyruvate kinase liver (hPK-L)enzyme was supplied as a highly purified (>95% pure) preparation from Harvard Medical School and a secondary assay was used to evaluate compounds. This assay couples the formation of pyruvate from hPK-R using lactate dehydrogenase (LDH) and NADH. The depletion of NADH is followed in a fluorescent-based kinetic assay that follows the formation of pyruvate to lactate, as catalyzed LDH. Pyruvate kinase substrates, PEP and ADP, were present in the assay at 0.1 mM and 4 mM respectively. In this kinetic assay initial rates were determined by following the fluorescence of NADH depletion.
NCGC Assay Protocol Summary:
Three uL of substrate mix (final concentration, 50 mM Tris-Cl pH 8.0, 200 mM KCl, 15 mM MgCl2, 0.1 mM PEP, 4.0 mM ADP, and 0.2 mM NADH) was dispensed into black-solid 1536 well plates. 23 nL of compounds were delivered by a pin tool and 1 uL of enzyme mix (final concentrations, 10 nM hPK-L and 1 uM of LDH) was added. Plates were immediately placed in ViewLux (Perkin Elmer) and NADH fluorescence was determined at 30 second exposure intervals for between 3 and 6 minutes. Data were normalized to the uninhibited and EC100 activation using known activators such as fructose-bis-phosphate.

outcome, inactive:
COc1ccccc1OC1=NS(=O)(=O)c2ccccc21
O=C1NS(=O)(=O)c2ccccc21
N#Cc1cccc(NS(=O)(=O)c2ccc3c(c2)CCC(=O)N3)c1
Cc1ccc(NS(=O)(=O)c2cc3c(cc2-c2ccsc2)NC(=O)CO3)cc1C
Cn1c2cc(S(C)=O)sc2c2cnn(Cc3cccc(O)c3)c(=O)c21 (stereo not given)
O=C1c2ccccc2C(=O)N1c1cccc(Cl)c1
COc1cccc(N2C(=O)c3ccccc3C2=O)c1
COc1cc(F)c(S(=O)(=O)N2CCCN(S(=O)(=O)c3cccc(N)c3)CC2)c(F)c1
O=C1CCc2cc(S(=O)(=O)Nc3ccc4ncccc4c3)ccc2N1
O=C1CCc2cc(S(=O)(=O)Nc3cccc4ccccc34)ccc2N1
O=C1c2ccccc2C(=O)N1c1ccc2ncccc2c1
O=C1CCc2cc(S(=O)(=O)Nc3ccc(Cl)cc3)ccc2N1
O=S1(=O)N=C(Oc2ccccc2)c2ccccc21
O=C1CCc2cc(S(=O)(=O)Nc3cccc(F)c3)ccc2N1
COc1ccccc1N1C(=O)c2ccccc2C1=O
Nc1cc(S(=O)(=O)N2CCN(S(=O)(=O)c3ccc4c(c3)OCCO4)CC2)ccn1
Cc1ccccc1OC1=NS(=O)(=O)c2ccccc21
Cc1ccc(NS(=O)(=O)c2ccc3c(c2)N(C)CCO3)cc1C
O=C1c2ccccc2C(=O)N1c1cncc2ccccc12
Cc1ccc(NS(=O)(=O)c2ccc3c(c2)CCC(=O)N3)cc1C
O=C1c2ccccc2C(=O)N1c1cccnc1
O=C1c2ccccc2C(=O)N1c1ccc(O)cc1
Cc1ccc(-c2nc3ccc(Cl)cn3c2Nc2ccccc2)o1
O=C1CCc2cc(S(=O)(=O)Nc3cccc(-c4ccccc4)c3)ccc2N1
Cc1ccc(NS(=O)(=O)c2ccc3c(c2)CCC(=O)N3)cc1F
Cc1ccc(NS(=O)(=O)c2cc3c(cc2-c2ccccc2)NC(=O)CO3)cc1C
COc1ccc(Nc2c(-c3ccc(C)o3)nc3ccccn23)cc1
Cc1c(Cl)cccc1NS(=O)(=O)c1cc2c(cc1F)NC(=O)CC2
CC(=O)Nc1cccc(S(=O)(=O)Nc2ccc(C)c(C)c2)c1
O=C1CCc2cc(S(=O)(=O)Nc3ccc4ccccc4c3)ccc2N1
Cc1ccc(NS(=O)(=O)c2ccc3[nH]c(=O)[nH]c3c2)cc1C
Cc1ccc(NS(=O)(=O)c2ccc3c(c2)CCO3)cc1C
O=C1c2ccccc2C(=O)N1c1cccc2cccnc12
Cc1ccc(NS(=O)(=O)c2cccc(C(=O)O)c2)cc1C
Cc1cc2c(s1)c1cnn(Cc3ccccc3F)c(=O)c1n2C
O=C1CCc2cc(Cl)c(S(=O)(=O)Nc3ccc(Cl)c(Cl)c3)cc2N1
O=C1CCc2cc(S(=O)(=O)Nc3ccccc3Cl)ccc2N1
N#Cc1ccc(NS(=O)(=O)c2ccc3c(c2)CCC(=O)N3)cc1
Cc1ccc(NS(=O)(=O)c2ccc3c(c2)oc(=O)n3C)cc1C
O=C1c2ccccc2C(=O)N1c1ccccc1O
